# PubChem BioAssay AID540259 (Broad Institute, 2011)
# Results with a measured potency or affinity are listed apart. A number with no mark means an inactive call.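 How the source made its calls: active means cell killing, meaning signal decrease, with fitted half-maximal dose at or below ten times the top valid tested dose; inconclusive means poor fit, or flat curve with 30 to 70% signal loss; inactive means the rest.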
# Assay: HeLa cell cytotoxicity, dose response, cytotoxicity control for MITF activator project, CellTiter-Glo luminescence, cherry-pick samples (AID 540259);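 further: 0% = DMSO neutral control and -100% = mitoxantrone positive control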
# Details: HeLa viability, CellTiter-Glo ATP luminescence, 24 h; series mostly up to 35 µM; activity change, negative = cytotoxicity: at the top concentration
row,SMILES,"activity change, negative = cytotoxicity"
1,Cc1nc(SCc2ccccc2)nc2c1CCC2,-15.5%
2,O=c1c2c(nc3cc(-c4ccc(Br)cc4)[nH]n13)CCCC2,1.93%
3,Cc1cccc(Nc2nc3c(s2)CCCC3)c1,-9.87%
4,COc1ccc(NC(=S)c2ccccc2)cc1,2.2%
5,Cc1cc(C)n2nc(SCN3C(=O)c4ccccc4C3=O)nc2n1,-0.893%
6,N#C/C(=N\Nc1ccccc1F)C(=N)N1CCCCC1,-9.97%
7,N#Cc1ccsc1NC(=O)CCc1ccccc1,-1.2%
8,CCc1ccc(C(=O)N/N=C(\C)c2cccnc2)s1,8.45%
9,Nc1nc2ccccc2cc1-c1cccs1,1.96%
10,Cc1cccc(NC(=O)c2onc3c2CCCC3)c1C,3.8%
11,CC1CCN(C(=O)Nc2ccc3nsnc3c2)CC1,7.47%
12,COc1ccc(-c2csc(N(C)C(=O)c3cccs3)n2)cc1,-2.71%
13,c1cnc(Nc2nc(-c3ccc4ccccc4c3)cs2)nc1,4.16%
14,Cc1ccc(O)c(-n2nc3ccccc3n2)c1,1.3%
15,Cn1cc(Br)c(C(=O)N/N=C/c2cc3c(cc2Cl)OCO3)n1,28.1%
16,Cc1ccc(-c2cn(-c3ccccc3)c(=S)[nH]2)cc1C,20% [at 11 µM]
17,O=C(Nc1cnc2ccccc2c1)N1CCCCC1,17%
18,CCN(CC)CC(=O)Nc1scc2c1c(=O)oc1ccccc12,5.03%
19,Cc1ccn2cc(-c3cccc(NS(C)(=O)=O)c3)nc2c1,0.194%

row,SMILES,"activity change, negative = cytotoxicity"
1,Cn1c2ccccc2c(=O)c2cc(C#Cc3ccccn3)ccc21,18.8% [at 11 µM]
2,CCc1nc2oc3ccccc3c(=O)c2cc1C(=O)OC,-3.48%
3,Cc1ccc(Nc2nnc(-c3ccccc3N)o2)cc1C,-1.3%
4,COc1ccc(-n2nc(C(=O)NCC(=O)N3CCN(c4ccccc4)CC3)c3ccccc3c2=O)c(OC)c1,1.45%
5,COc1ccccc1C(=O)NCCC(=O)NC1CCC(C)CC1 (configuration not stated),9.79%
6,COC(=O)c1ccc(-c2ccc(Cl)cc2)nc1C,-3.47%
7,O=C(Nc1ccc2c(c1)OCO2)c1cc(-c2ccccc2Cl)on1,-2.3%
8,Nc1ccc(Oc2cc(N)cc(Oc3ccccc3)c2)cc1,9.55%
9,N/C(=N\OC(=O)C1CCCCC1)c1cccc(Br)c1,17.7%
10,CCC(=O)N1CCc2nc(-c3ccccc3)sc2C1,0.697%
11,CC(=O)c1cnc2nc(SCc3ccccc3)nn2c1C,17.8%
12,Cn1cccc1C(=O)N/N=C/c1c(Cl)cccc1Cl,0.429%
13,CCc1c(C(=O)Nc2ccc(C)c(C)c2)[nH]c(C)c1C(C)=O,0.691%
14,Nc1c(C(=O)C2CC2)sc2nc3c(cc12)CCC3,-0.641%
15,Clc1ccc(-n2nnc(-c3ncc[nH]3)n2)cc1Cl,0.421%
16,Cc1ccc(-c2nn(-c3ccccc3)cc2/C=N/O)cc1,27.1% [at 11 µM]
17,CCCCNC(=O)c1cc2ccccc2s1,2.01%
18,Cc1ccccc1Nc1nc(N)nc(COC(=O)c2ccccc2)n1,11.2%
